Broadly, the AC50 is the concentration at which the activity in the assay is half-maximal.

“And” between values parts separate entries of the source, which are not always exact repeats. Equal values may be shown once. In all, about 16,000 compounds went through this assay and about 4,000 (25%) were called active. Another 26% or so got no clear call; they are omitted. Only a sample is shown. Values without a mark were called inactive. Calls come from the whole dose curve; as a rule, active = well fitted curve in the direction sought with a large enough effect; inconclusive = small, poorly fitted or top-dose-only effect, or effect the other way; inactive = no such curve, though single readings can be large or run the other way.
% is set by controls: 0 for no effect and ±100 for the full control effect.

This assay deals with Cytochrome P450 2C9 (Homo sapiens) (UniProt P11712). In words: Cytochrome panel assay with activity outcomes. The following applies: recombinant CYP, pro-luciferin dealkylation, luminescence, p450-cyp2c9; series mostly up to 57.1 µM; activity, negative = inhibition: at the top concentration.
Cytochrome P450 2C9 (Homo sapiens), sequence (P11712 whole entry, looked up): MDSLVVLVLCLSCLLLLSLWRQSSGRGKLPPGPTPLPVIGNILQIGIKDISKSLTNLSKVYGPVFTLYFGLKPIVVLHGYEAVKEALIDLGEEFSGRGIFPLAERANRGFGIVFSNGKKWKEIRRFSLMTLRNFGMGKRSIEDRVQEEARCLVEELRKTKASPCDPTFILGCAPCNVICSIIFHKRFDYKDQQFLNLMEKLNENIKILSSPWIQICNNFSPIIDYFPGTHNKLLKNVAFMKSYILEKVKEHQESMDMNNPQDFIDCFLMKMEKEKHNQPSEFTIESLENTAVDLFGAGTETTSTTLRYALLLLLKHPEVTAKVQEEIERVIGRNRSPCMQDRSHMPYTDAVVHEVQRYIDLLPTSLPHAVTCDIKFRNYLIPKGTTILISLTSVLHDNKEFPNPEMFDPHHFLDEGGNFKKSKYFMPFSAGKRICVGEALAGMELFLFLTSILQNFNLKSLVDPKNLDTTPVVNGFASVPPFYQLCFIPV
As to `CCNc1ncc2nc(-c3ccc(OC)cc3)c(=O)n(-c3ccc(OC)cc3)c2n1`, the “activity, negative = inhibition” value was 9.11%.
Same read-out and setting: next, `Cc1ccc(S(=O)(=O)NCc2cccc([N+](=O)[O-])c2)cc1`: 24.1% [at 11.4 µM]; `C/C(CCN1CCCCc2nc(C)c(C)cc21)=N\O[C@@H](C)CN1CCCc2nc(C)c(C)cc21`: -5.53% [at 11.4 µM]; `N[C@@H](Cc1ccnnc1)C(=O)O`: -15.4% [at 11.4 µM].
Same read-out and setting: under `Clc1ccc2c(N3CCC(CCC4CCN(c5ncnc6cc(Cl)ccc56)CC4)CC3)ncnc2c1` stands -21% [at 11.4 µM].
Still for that read-out and setting: under `COC(=O)C/C=C\[C@@H](C)[C@@H](/C=N\O[C@@H](C)c1cn([C@H](CO)Cc2ccccc2)nn1)NS(=O)(=O)c1ccc(C)cc1` stands -29.2% [at 11.4 µM].
For `Cn1c([N+](=O)[O-])cnc1COC(N)=O`, the activity, negative = inhibition is 29.3% [at 25.6 µM].
As for `CC(C)(C)c1cc2c(O)c(c1)Cc1cc(C(C)(C)C)cc(c1O)Cc1cc(C(C)(C)C)cc(c1O)Cc1cc(C(C)(C)C)cc(c1O)Cc1cc(C(C)(C)C)cc(c1O)Cc1cc(C(C)(C)C)cc(c1O)Cc1cc(C(C)(C)C)cc(c1O)Cc1cc(C(C)(C)C)cc(c1O)C2`, the activity, negative = inhibition was -3.37% [at 11.4 µM].
As to `O=C(Nc1ccccc1)OC[C@H](CN1CCCCC1)OC(=O)Nc1ccccc1`, the activity, negative = inhibition is -19.8% [at 25.6 µM].
The same measure, in the same setting: under `CCN(C(=O)Cn1c(=O)oc2ccccc21)c1cccc(C(F)(F)F)c1` stands 11.8%; under `CCc1cc2c(nc1CC)CCN(CC/C(C)=N/OC[C@@H](O)COCc1ccco1)C2`, 17.1% [at 11.4 µM].
As to `Cc1ccccc1NC(=S)NC(=O)c1cc(-c2ccccc2)nc2ccccc12`, the AC50 was 3.55 µM (active).
For `CO[C@H]1COC(=O)C/C=C\[C@@H](C)COC(=O)[C@@H](CCSC)NC(=O)C/C=C\[C@@H]1C`, the activity, negative = inhibition is -2.93% [at 11.4 µM] and 12.5% [at 11.4 µM].
The same measure, in the same setting: under `CN(C)CCCNc1ncnc2nc[nH]c12` stands 3.87% [at 11.4 µM].
Same read-out and setting: under `CS(=O)(=O)N1CCC2(CC1)CN(c1ncccn1)C2` stands 21.2%.
As for `O=C(Nc1nnc(SCc2ccc(Cl)cc2Cl)s1)C1COc2ccccc2O1` (stereo unspecified), the AC50 was 7.08 µM (active).
On to `O=C(Nc1cccc(F)c1)N1CCCC2(CCN(C(=O)c3ccncc3)CC2)C1`, for which the AC50 was 0.0794 µM (active).
Regarding `CNC(=O)[C@@H]1O[C@@H](n2cnc3c(NCc4ccc(N)cc4)ncnc32)[C@@H](O)[C@H]1O`, the “activity, negative = inhibition” value is 6.6%.
For `O=C(OC1CCN(c2ccc([N+](=O)[O-])cc2)CC1)c1ccccc1`, the AC50 was 0.631 µM (active).
Same read-out and setting: under `CCC/C=C(\CCC)C(NS(=O)(=O)c1ccccc1)c1ccc(C(F)(F)F)cc1` (stereo unspecified) stands 10 µM (active).
With `CC1(C)SC(=S)N(NC(=O)Nc2ccccc2)C1N(O)C(=O)Nc1ccccc1` (stereo unspecified), the AC50 was 10 µM (active).
On to `CC(=O)N(CC(=O)O)c1ccccc1C(=O)O`, for which the “activity, negative = inhibition” value is -20.7%.
On to `N#C/C(=C/c1cccc(C(F)(F)F)c1)c1nc(CCN2C(=O)c3ccccc3C2=O)cs1`, for which the AC50 was 0.178 µM (active).
In the case of `C[n+]1cc(-c2ccccc2)n2c1CCCCC2`, the “activity, negative = inhibition” value is 18.1%.
Same read-out and setting: next, `CCOc1ccc(-c2nnn(CC(=O)Nc3cc(OC)ccc3OC)n2)cc1OCC`: -21.2%.
With `COc1ccc(CNC(=O)C2CC(c3ccc(OC)cc3)=NO2)cc1` (stereo unspecified), the “activity, negative = inhibition” value was 16.9%.
As to `NCCNC(=O)c1ncsc1-c1cccc(F)c1`, the “activity, negative = inhibition” value was -13.3%.
The same measure, in the same setting: next, `CCN(C(=S)Nc1ccccc1F)C1CCCCC1`: -17%.
Regarding `O=c1c(-c2cc(F)cc(F)c2)nc2cncnc2n1Cc1ccccc1Cl`, the AC50 is 3.98 µM (active).
With `O=C(NCCCn1ccnc1)c1ccc(Br)c(S(=O)(=O)N2CCOCC2)c1`, the AC50 was 0.708 µM (active).
Take `O=c1[nH]c(=O)n([C@@H]2C[C@H](O)[C@H](CO)O2)cc1I`: the “activity, negative = inhibition” value was -5.5% [at 25.6 µM].
The same measure, in the same setting: under `COc1cccc(-c2cc(N(C)Cc3ccco3)ncn2)c1` stands -6.29% [at 2.29 µM].
With `CCOC(=O)CSC1=NC(=O)/C(=C\c2ccc(Cl)cc2)S1`, the AC50 is 1.26 µM (active).
For `COc1ccc(C)cc1NC(=O)CSc1nnc(-c2ccc(OC)c(OC)c2)n1N`, the “activity, negative = inhibition” value was -24.7%.
On the same count and under the same terms, next, `Br/C(=N\Nc1nn[nH]n1)c1ccncc1`: -3.74% [at 11.4 µM].
For the compound `COCCOC(=O)C1=C(C)NC(=O)N(C(C)=O)C1c1ccc(Cl)cc1` (stereo unspecified), the AC50 was 4.47 µM (active).
Regarding `CCOC(=O)Cn1c(CN(Cc2ccccc2)Cc2ccccc2)nc2c1c(=O)[nH]c(=O)n2C`, the AC50 was 14.1 µM (active).
Regarding `CCc1ccccc1NC(=O)CSc1nc(-c2ccccc2)nn1C(=O)c1cccc([N+](=O)[O-])c1`, the AC50 is 0.447 µM (active).
With `CC=C(/C(=C/C)c1ccc(O)cc1)c1ccc(O)cc1`, the AC50 is 0.794 µM (active).
Consider `O=S(=O)(c1ccccc1)N1CCN(c2cc(-c3ccccc3)nc3ncnn23)CC1`, for which the AC50 is 12.6 µM (active).
With `COc1ccc(-n2c(-c3cnccn3)n[nH]c2=S)cc1`, the AC50 result is “inactive”.
Consider `Cc1ccc(S(=O)(=O)NCc2ccccc2)cc1`, for which the “activity, negative = inhibition” value was -8.12%.
Same read-out and setting: under `C[C@@H](c1ccccc1)N1C(=O)[C@@H]2[C@H]3C(=CC[C@H]2C1=O)C(=O)[C@H]1O[C@H]1[C@H]3O` stands -6.91% [at 11.4 µM].
On to `Nc1c(OCC(=O)O)ccc2cc(S(=O)(=O)O)ccc12`, for which the activity, negative = inhibition is -7.12% [at 11.4 µM].
Take `O=S(=O)(c1ccc(F)cc1)N1CC2CCCN2c2ccc(C(F)(F)F)cc21` (stereo unspecified): the AC50 was 10 µM (active).
Regarding `C=CCNC(=O)C1CCN(S(=O)(=O)CC)CC1`, the “activity, negative = inhibition” value is -14.6%.

Values taken from PubChem BioAssay AID1851 (National Center for Advancing Translational Sciences (NCATS), 2009).
